Measured values as given in PubChem BioAssay (NCI).
Compounds without any hit were thinned out: in the full panel of roughly 83,000, 20% have a hit.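 How to read the values: 0–100, growth inhibition (40 = 60% inhibited); 0, no net growth; -100 to 0, cell death (-40 = 40% of starting cells died; -100 = all dead).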 Values without a mark were called inactive. Active and inactive are the calls of the source. How the source made its calls: active means growth percent below 10; inactive means the rest.

Key:
Experiment in all cases: NCI-60 one-dose screen, 48 h (100 = growth as untreated, 0 = no growth, -100 = all killed)
Details in all cases: 10 µM unless noted
HCT-15 colon = tested on: HCT-15 colon
HT29 colon = tested on: HT29 colon
SNB-75 CNS = tested on: SNB-75 CNS
SNB-19 CNS = tested on: SNB-19 CNS
U251 CNS = tested on: U251 CNS
PC-3 prostate = tested on: PC-3 prostate
SK-MEL-5 melanoma = tested on: SK-MEL-5 melanoma
UACC-62 melanoma = tested on: UACC-62 melanoma
LOX IMVI melanoma = tested on: LOX IMVI melanoma
SK-MEL-28 melanoma = tested on: SK-MEL-28 melanoma

Row | SMILES | growth (HCT-15 colon) | growth (HT29 colon) | growth (SNB-75 CNS) | growth (SNB-19 CNS) | growth (U251 CNS) | growth (PC-3 prostate) | growth (SK-MEL-5 melanoma) | growth (UACC-62 melanoma) | growth (LOX IMVI melanoma) | growth (SK-MEL-28 melanoma)
1 | Nc1c(Cl)c(Cl)nc(C(=O)O)c1Cl | 95% | 110% | 71.4% | 95.1% | 94.2% | 84.9% | 108% | 92.4% | 90.7% | 120%
2 | O=C(O)c1ccccc1N(CCO)CCCl | 87% | 115% | 81.3% | 98.8% | 94.5% | 87.6% | 101% | 94% | 86.6% | 100%
3 | ClC1OC(Cl)(Cl)C(Cl)(Cl)OC1(Cl)Cl (configuration not stated) | 106% | 103% | 88.3% | 112% | 103% | 104% | 100% | 104% | 108% | 106%
4 | O=C(O)C(F)F | 106% | 100% | 113% | 111% | 108% | 105% | 99.7% |  | 99% | 116%
5 | Cc1ccc(S(=O)(=O)n2cc([C@@]3(O)C[C@H](CSC#N)OC3=O)c3ccccc32)cc1 | 70% | 54.3% | 67.8% | 97.5% | 40.9% | 78.5% | 66.6% | 76.3% | 49.4% | 96.2%
6 | O=C/C=C/c1ccco1 | 106% | 95.1% | 80.5% | 106% | 95.1% | 83.7% | 113% |  | 98.2% | 114%
7 | CC[C@H](C)[C@H](NC(=O)c1ncccn1)C(=O)N(C)[C@H](C[C@@H](OC(C)=O)c1nc(C(=O)N[C@@H](Cc2ccccc2)C[C@H](C)C(=O)OC)cs1)C(C)C | 10.3% | -2.02% (active) | -3.1% (active) | 44.1% | 16.7% | 27.7% | 21.5% | 46.9% | 21.4% | 50.3%
8 | O=C1c2ccccc2C(=O)N1N1CC1c1ccccc1 (configuration not stated) | 101% | 110% | 100% | 104% | 104% | 97.7% | 101% | 105% | 96.6% | 108%
9 | C[N+]12CCC34C5=CC(=O)C(=O)C=C5[N+]5(C)C(=O)CC6OCC=C(C1)C(CC32)C6C45 (configuration not stated) | 103% | 104% | 109% | 104% | 104% | 106% | 97.5% | 106% | 118% | 108%
10 | C=CC[PH+](c1ccccc1)c1ccccc1.C=CC[PH+](c1ccccc1)c1ccccc1.[Pt+2].[S-]c1nc2ccccc2[nH]1.[S-]c1nc2ccccc2[nH]1 | 70% | -30.4% (active) | -64.5% (active) | 5.65% (active) | -83% (active) | 9.47% (active) | -94.9% (active) | -48.9% (active) | -95% (active) | -47.1% (active)
11 | CC1OC(=O)C(C(C)C)NC(=O)C(C(C)C)OC(=O)C(C(C)C)NC(=O)C(C)OC(=O)C(C(C)C)NC(=O)C(C(C)C)OC(=O)C(C(C)C)NC(=O)C(C)OC(=O)C(C(C)C)NC(=O)C(C(C)C)OC(=O)C(C(C)C)NC1=O (configuration not stated) | -3.27% (active) | -32.3% (active) | -18.5% (active) | -17% (active) | -41.9% (active) | -49.8% (active) | -74.5% (active) |  | -26.4% (active) | -28.8% (active)
12 | CCOC(=O)c1ccccc1C(=O)OCC | 93.8% | 102% | 83.3% | 105% | 99.9% | 113% | 110% | 91.4% | 97.9% | 114%
13 | O=NN1CCCCC1 | 106% | 103% | 82.6% | 97.8% | 111% | 110% | 106% | 97.1% | 100% | 110%
14 | C[C@]12CC[C@H](O)C[C@@H]1CC[C@@H]1[C@@H]2CC[C@]2(C)OC(=O)CC[C@@H]12 | 95.2% | 79.6% | 85.8% | 96.6% | 86.9% | 92.5% | 101% |  | 97.9% | 105%
15 | O=[N+]([O-])c1cc(Br)c(O)c(Br)c1 | 100% | 95.6% | 102% | 102% | 99.8% | 96.7% | 98% | 105% | 101% | 120%
16 | COc1ccc(C(C#N)C(C)=O)cc1 (configuration not stated) | 95% | 88.7% | 82.1% | 105% | 106% | 103% | 102% | 97.6% | 98.1% | 115%
17 | C[C@]12CCC(=O)C[C@@H]1CC[C@@H]1[C@@H]2CC[C@]2(C)[C@@H](OC(=O)N(CCCl)N=O)CC[C@@H]12 | 27.9% | 31.6% | 39.4% | 31% | 16.1% | 36.3% | 22.8% | 13.5% | 22.6% | 63.1%
18 | COc1ccc(O)c2c(=O)c3c(OC)cc4c(c3oc12)[C@@H]1C=CO[C@@H]1O4 | 53.3% | 54.3% | 38.5% | 81% | 73.4% | 76.7% | 25.9% | 7.2% (active) | 72.6% | 98.2%
19 | CN1CCN(c2ccc(Cl)cc2)CC1 | 20.1% | 26.4% | 111% | 93.9% | 70.1% | 107% | 101% | 86.4% | 70.5% | 99.1%
20 | CCC1(NC(=O)c2cc(F)c(F)c(F)c2F)C(=O)NC(=O)N(C(C)C)C1=O (configuration not stated) | 12.4% | 76.6% | 88.4% | 92.7% | 90.6% | 93% | 64.7% |  | 42% | 53.2%
21 | C/C(=C\c1ccn(-c2ccc(N)c(C(F)(F)F)c2)n1)[C@@H]1C[C@@H]2O[C@]2(C)CCC[C@H](C)[C@H](O)[C@@H](C)C(=O)C(C)(C)[C@@H](O)CC(=O)O1 | 20% | 13% | -2.27% (active) | 38% | 26.3% | 15.7% | 21.5% |  | 26.2% | 55.8%
22 | COc1cc2c(cc1OC)-c1c3c(cc4c1[C@@H](C2)N(C)CC4)OCO3 | 29% | 29% | 57.9% | 48.4% | 39.3% | 39.8% | 57.9% |  | 26.2% | 
23 | CC(=O)Nc1nc2c(s1)C1=CC[C@H]3[C@@H]4CC[C@H](OC(C)=O)[C@@]4(C)CC[C@@H]3[C@@]1(C)CC2 | 40.3% | 26.6% | 0.377% (active) | 62% | 43.9% | 59.2% | 36.9% |  | 63.5% | 54.7%
24 | c1ccc2c(c1)sc1ccccc12 | 103% | 99.8% | 85.3% | 98.4% | 99.3% | 84.7% | 91.1% | 100% | 93.9% | 105%
25 | C=CC[PH+](c1ccccc1)c1ccccc1.C=CC[PH+](c1ccccc1)c1ccccc1.[Pt+2].[S-]c1ncccn1.[S-]c1ncccn1 | -29.3% (active) | 0.0923% (active) | 58.3% | 74.9% | 59.1% | 38.8% | 66.6% |  | -68.3% (active) | -30.9% (active)
26 | COC[C@H]1OC(=O)c2coc3c2[C@@]1(C)C1=C(C3=O)[C@@H]2CCC(=O)[C@@]2(C)C[C@H]1OC(C)=O | 53.8% | 34.4% | -21% (active) | 66.2% | 70.5% | 25.1% | -16.9% (active) |  | 54.3% | 
27 | CO/N=C1\CC[C@]2(C)[C@H]3CC[C@]4(C)C(=O)CC[C@H]4[C@@H]3C[C@@H]3SC(N)=N[C@@]32C1 | 93.8% | 93.2% | 97.1% | 104% | 105% | 85.4% | 101% |  | 98.1% | 94.5%
